Results on 91 molecules are retold here after PubChem BioAssay AID588689 (Southern Research Specialized Biocontainment Screening …, 2011).

The target in the assay is Genome polyprotein (Dengue virus type 2 (strain 16681-PDK53)) (UniProt P29991). The assay can be described thus: Dengue-2 NS5 methyltransferase inhibitors, primary screen, biochemical, confirmation dose response (AID 588689). To be noted: Dengue-2 NS5 methyltransferase capping enzyme assay, at 25 µM, stronger effect = higher value.
Setting [1] is: measured here: pilot screen replicate inhibition.

Out of some 340,000 compounds screened, about 1,000 (0.29%) were called active. Cut-off read from the data, not from the text of the source: inconclusive = inhibition above about 29% without an active follow-up result; inactive = below that. These entries were drawn from the full list. Potency and affinity values are given separately.

On to `O=C(O)c1ccccc1SCc1csc(-c2ccccc2)n1`, for which the inhibition was -4.89% (inactive).

For the molecule `O=C(Cc1ccc(Br)cc1)NCCCn1ccnc1`, the inhibition is -12.3% (inactive).

Turning to `CCc1ccc(S(=O)(=O)NC(CC(=O)O)c2ccccc2)cc1` (centres undefined), the inhibition was -2.12% (inactive).

`Cc1ccc(S(=O)(=O)Nc2ccc(Br)cc2C(NCC(=O)O)c2ccccc2)cc1` (centres undefined): the inhibition is -7.12% (inactive).

In the case of `CC(=O)Nc1ccccc1NS(=O)(=O)c1cccc([N+](=O)[O-])c1`, the inhibition was -5.88% (inactive).

For `O=C(c1ccccc1NS(=O)(=O)c1cccc([N+](=O)[O-])c1)N1CCCC1`, the inhibition is -1.62% (inactive).

For `Cc1oc2c(cc(NS(=O)(=O)c3ccc(Cl)cc3)c3ccccc32)c1C(=O)O`, the inhibition is 14.3% (inactive).

Consider `CCc1ccc(S(=O)(=O)Nc2ccc(O)c3ccccc23)cc1`, for which the inhibition is 36.9% (inactive).

Consider `COC(=O)CNC(c1ccccc1)c1cc(Br)ccc1NS(=O)(=O)c1ccccc1` (centres undefined), for which the inhibition was -1.28% (inactive).

With `CC(=O)Nc1ccccc1NS(=O)(=O)c1ccc(Cl)cc1`, the inhibition was -10.2% (inactive).

With `COc1ccccc1OCC(=O)OCC(=O)NC1CCCCC1`, the inhibition is 1.94% (inactive).

For the molecule `Cc1ccc(CNC(=O)C(C)C2Sc3ccccc3NC2=O)cc1` (centres undefined), the inhibition is 3.04% (inactive).

On to `CC(=O)c1ccc(S(=O)(=O)N2CCN(c3nn(C)c(=O)n(C)c3=O)CC2)cc1`, for which the inhibition is -1.46% (inactive).

With `CCn1nc(C(=O)Nc2cccc(S(=O)(=O)N3CCCC3)c2)c2ccccc2c1=O`, the inhibition is -8.08% (inactive).

For `Cc1nc(CC(=O)NNS(=O)(=O)c2cccc(Cl)c2Cl)cs1`, the inhibition is -1.61% (inactive).

With `CN(C(=O)COC(=O)c1ccc(Cl)s1)C1(C#N)CCCCC1`, the inhibition was -4.33% (inactive).

Turning to `Cc1ccc(S(=O)(=O)N(C)CCCC(=O)N2CCOCC2)cc1`, the inhibition was -2.14% (inactive).

As to `CCOC(=O)c1ccc(COC(=O)c2ccc3c(c2)-c2ccccc2C3=O)cc1`, the inhibition was 13.5% (inactive).

With `O=C(OCc1ccc(F)cc1)c1ccc2c(c1)-c1ccccc1C2=O`, the inhibition is 6.7% (inactive).

As to `O=C(CCS(=O)(=O)c1ccc(Br)cc1)Nc1ccc(Br)cc1F`, the inhibition is -13.3% (inactive).

In the case of `Cc1cc(C)n2nc(SCC(=O)N(C)c3c(N)n(Cc4ccccc4)c(=O)[nH]c3=O)nc2n1`, the inhibition is -7.52% (inactive).

For the molecule `CCOC(=O)N/N=C/c1cc(C)n(-c2cccc3ccccc23)c1C`, the inhibition is 1.3% (inactive).

Consider `Cc1cc(C)n(CC(=O)NC2CCCCC2C)c(=O)c1C#N` (centres undefined), for which the inhibition is -0.74% (inactive).

For `O=C1C=C(N2CCOCC2)c2ccccc2C1=O`, the inhibition is 9.17% (inactive).

In the case of `NC1=CC(=O)C(=O)c2ccccc21`, the inhibition is 27.9% (inactive).

Turning to `COc1ccc(C(C)=O)cc1CSc1nc2cc(C(=O)O)ccc2c(=O)n1Cc1ccccc1`, the inhibition was 4.46% (inactive).

Take `O=C(CSc1nncs1)NCCNC(=O)CSc1nncs1`: the inhibition is -2.96% (inactive).

Turning to `Cc1[nH]n(C(C)(C)C)c(=O)c1Sc1ccccc1`, the inhibition was -11.6% (inactive).

As for `Cc1[nH]n(-c2ccccc2)c(=O)c1Sc1ccc(Cl)cc1`, the inhibition was 13.9% (inactive).

Regarding `CC(C)(C)c1ccc(-c2nc(C=O)c3ccccn23)cc1`, the inhibition was 0% (inactive).

Regarding `N#C/C(=C\c1ccccc1)C(=O)NNS(=O)(=O)c1ccc(Br)cc1`, the inhibition was 13.6% (inactive).

With `N#C/C(=C/c1cccc([N+](=O)[O-])c1)C(=O)Nc1ccccc1O`, the inhibition was 5.78% (inactive).

As to `COC(CNC(=O)c1coc2nc3ccccc3nc12)OC`, the inhibition was -7.62% (inactive).

Consider `COC(CNC(=O)c1cccnc1)OC`, for which the inhibition was -7.01% (inactive).

As for `O=[N+]([O-])c1ccc(CN2CCC(Cc3ccccc3)CC2)cc1`, the inhibition is -6.79% (inactive).

`CCN1CCN(CCCNC(=O)CNC(=O)c2nn(-c3ccc(OC)cc3)c(=O)c3ccccc23)CC1`: the inhibition is 0.79% (inactive).

On to `CCCCCc1nnc(N)s1`, for which the inhibition is 0% (inactive).

As to `CN1CCN(NC(=O)CSc2ccc(Cl)cc2Cl)CC1`, the inhibition was -10.7% (inactive).

`CCOC(=O)c1c(C)nc2c(c1-c1cc(OC)ccc1OC)C(=O)c1ccccc1-2`: the inhibition was 0% (inactive). Also, the inhibition under setting [1] turned out to be 3.65%.

Regarding `CCOC(=O)c1c2c(n(Cc3ccccc3)c1C)C(=O)C(=O)c1ccccc1-2`, the inhibition was 25.5% (inactive).

Take `O=C1C=C(Nc2ccc(F)cc2)c2ccccc2C1=O`: the inhibition was 0.37% (inactive).

`Cc1ccc(NC2=CC(=O)C(=O)c3ccccc32)cc1`: the inhibition was 54.8% (inactive). In addition, the inhibition under setting [1] came out at 5.15%.

With `CC(C)(C)c1ccc(C2(C)NC(=O)N(CC(=O)c3ccc[nH]3)C2=O)cc1` (centres undefined), the inhibition was -2.04% (inactive).

As to `CC(OC(=O)c1cccc(-n2cnnn2)c1)c1nc2ccccc2c(=O)[nH]1` (centres undefined), the inhibition was -3.65% (inactive).

As for `CC(=O)OCC1=C(C(=O)O)N2C(=O)[C@@H](NC(=O)Cc3ccccc3)[C@H]2SC1`, the inhibition is -1.45% (inactive).

On to `CC(=O)OCC1=C(C(=O)O)N2C(=O)C(NC(=O)CCn3nc(C)c(Cl)c3C)C2SC1` (centres undefined), for which the inhibition was 0.78% (inactive).

On to `O=C(O)c1cccc(NC(=O)c2ccc3c(c2)C(=O)N(Cc2ccco2)C3=O)c1`, for which the inhibition was -0.72% (inactive).

Regarding `O=C(O)CCCN1C(=O)/C(=C\c2ccco2)SC1=S`, the inhibition was 47.7% (inactive).

As for `O=C1NC(=O)/C(=C\c2ccccc2OCc2ccccc2)S1`, the inhibition is -0.78% (inactive).

Consider `Cc1nn(-c2ccccc2)c(Cl)c1/C=C1\SC(=S)N(C)C1=O`, for which the inhibition was 4.37% (inactive).

For `O=C(O)COc1ccccc1/C=C1\SC(=O)N(Cc2ccc(F)cc2)C1=O`, the inhibition was 8.1% (inactive).

Consider `O=C1NC(=O)/C(=C/c2ccccc2OCc2ccccc2)S1`, for which the inhibition is 11.6% (inactive).

On to `CN1C(=O)/C(=C\c2ccccc2OCc2ccccc2)SC1=S`, for which the inhibition is -2.61% (inactive).

With `O=C(O)CCCCN1C(=O)/C(=C\c2ccc(OCc3ccccc3)c(OCc3ccccc3)c2)SC1=S`, the inhibition was 6.5% (inactive).

`Cc1nn(-c2ccccc2)c(Cl)c1/C=C1\C(=O)N(C)C(=S)N1C`: the inhibition was -12.7% (inactive).

`CC(Oc1ccccc1)C(=O)N=C1SC2CS(=O)(=O)CC2N1Cc1ccccc1` (centres undefined): the inhibition is 0% (inactive).

Regarding `Cc1nc(-c2ccccc2)sc1C(=O)Nc1ccccc1F`, the inhibition is 0% (inactive).

Turning to `CCOC(=O)N1CCN(C(=O)c2cn(CC)c3ccc(S(=O)(=O)N(C)C4CCCCC4)cc3c2=O)CC1`, the inhibition was 2.95% (inactive).

Regarding `O=C(NO)C1CC2C=CC1C2` (centres undefined), the inhibition was -6.15% (inactive).

For `CCn1ccc2c(OCC(=O)NCCc3ccc(OC)c(OC)c3)cccc2c1=O`, the inhibition is -3.6% (inactive).

Turning to `CC(=C\c1ccccc1)/C=C1/SC(=S)N(CCCC(=O)O)C1=O`, the inhibition was 19% (inactive).

Turning to `CCOc1ccccc1C=C1SC(=S)N(CC)C1=O`, the inhibition is 6.98% (inactive).

`CN1C(=O)S/C(=C/c2ccccc2OCc2ccc(C(=O)O)cc2)C1=O`: the inhibition is 5.16% (inactive).

With `CC(=C\c1ccccc1)/C=C1/SC(=S)N(CCC(=O)O)C1=O`, the inhibition is 11.1% (inactive).

For the molecule `O=C(Nc1cccc(C(=O)O)c1)/C(=C\c1ccccc1)NC(=O)c1ccccc1Cl`, the inhibition is -2.05% (inactive).

`O=C1CCc2cc(S(=O)(=O)NCCc3ccc(Cl)cc3)cc3c2N1CC3`: the inhibition is 3.62% (inactive).

As for `O=S(=O)(c1cccc2cccc(Cl)c12)N1CCCC1`, the inhibition is -4.68% (inactive).

Take `O=C(CCC1CCCN(C(=O)CCC(F)(F)F)C1)NCc1ccc(F)c(F)c1` (centres undefined): the inhibition is -0.74% (inactive).

As for `O=C(COC(=O)c1ccco1)NCc1ccccc1Cl`, the inhibition is 3.03% (inactive).

For `Nc1ccc(S(=O)(=O)c2ccc(N)cc2)cc1`, the inhibition was 1.49% (inactive).

With `Nc1ccc(S(=O)(=O)c2cccc(N)c2)cc1`, the inhibition is -5.56% (inactive).

As for `COCCn1c(C)cc(C(=O)CSc2n[nH]c(N)n2)c1C`, the inhibition is -0.41% (inactive).

Consider `O=c1c2c([N+](=O)[O-])cc([N+](=O)[O-])cc2sn1Cc1ccccc1`, for which the inhibition was 18.3% (inactive).

Turning to `O=C1c2c([N+](=O)[O-])cc([N+](=O)[O-])cc2S(=O)N1Cc1ccccc1` (centres undefined), the inhibition was 10.1% (inactive).

In the case of `COC(=O)c1ccc(NC(=O)CCCCCn2nnc3ccccc3c2=O)cc1`, the inhibition is -0.65% (inactive).

On to `O=C1CN(C(=O)N[C@@H](Cc2ccccc2)C(=O)N[C@H](Cc2ccccc2)C(=O)O)c2ccccc2N1`, for which the inhibition is -2.17% (inactive).

As to `COc1cc(OC)cc(N(C(=O)C2COc3ccccc3O2)C(C(=O)NC2CCCCC2)c2ccc(O)cc2)c1` (centres undefined), the inhibition was -5.19% (inactive).

Consider `COc1ccccc1NC(=O)Nc1ccccc1C(N)=O`, for which the inhibition is -5.31% (inactive).

On to `NC(=O)N/N=C/c1ccc(-c2ccc(S(=O)(=O)Nc3ncccn3)cc2)o1`, for which the inhibition was -2.88% (inactive).

For `CCOc1ccc(C(=O)N/N=C/c2ccc(-c3ccc(S(=O)(=O)Nc4ncccn4)cc3)o2)cc1`, the inhibition was 0.82% (inactive).

Turning to `CCOC(=O)CC(=O)CSc1ccc2nnc(-c3ccc(F)cc3)n2n1`, the inhibition is 0.81% (inactive).

For the molecule `CC(C)CCN1CN(S(=O)(=O)c2cccs2)c2nc3ccccc3nc21`, the inhibition is -2.77% (inactive).

For the molecule `COc1cc(NC(=S)NN2CCN(C)CC2)cc(OC)c1`, the inhibition is -3.9% (inactive).

As for `N#C/C(=C\C=C\c1ccccc1[N+](=O)[O-])c1nc(-c2ccc3c(c2)OCO3)cs1`, the inhibition was -0.69% (inactive).

As to `COc1ccc(-c2cc(C(F)(F)F)n3nc(C(=O)NCc4ccco4)cc3n2)cc1`, the inhibition was -2.82% (inactive).

Consider `CCc1ccc(N2C(=O)c3sc4nnc(C)c(=O)n4c3C2=O)cc1`, for which the inhibition was -0.68% (inactive). Further, the inhibition under setting [1] worked out at 5.46%.

Take `Cc1ccc(N2C(=O)c3sc4nnc(C)c(=O)n4c3C2=O)cc1`: the inhibition was 0% (inactive).

`Cc1ccc(S(=O)(=O)N2CCCCC2)cc1NC(=O)c1ccco1`: the inhibition is -2.75% (inactive).

`Cc1ccc(C)c(OCc2cc(C(=O)NC(C)c3cnn(C)c3)no2)c1` (centres undefined): the inhibition was -5% (inactive).

As for `CCOC(=O)N1CCC(Nc2c(-c3ccc(C)c(C)c3)c(=O)c2=O)CC1`, the inhibition is -8.18% (inactive).

For the molecule `COc1ccc(S(=O)(=O)Nc2cccc3c2O[C@H](CN(C)C(=O)Nc2ccc(C(F)(F)F)cc2)[C@@H](C)CN([C@H](C)CO)C3=O)cc1`, the inhibition is -2.11% (inactive).
